This passage reports binding signal results from patent US20090232783, “Method for Regulating Production of Hemoglobin Beta Chains” (published 2009).

For the test, the target named is Nuclear ferritin-H (K562 nuclear extract, crude or heat/proteinase K enriched) (Homo sapiens, UniProt P02794 P02794:2-183). Kind of test: competition; 20-fold greater competitor concentration than wt needed for 50% inhibition; 1000-fold vs 50-fold excess. The note with it: protein: extract; dsDNA, one strand shown. On the procedure: Gel mobility shift assays. Gel retardation assays (i.e., gel shifts) were used to determine DNA binding of the extract proteins to the Rsa I (95 bp) fragment and synthetic oligonucleotides (Berg et al., (1989) Nucleic Acids Res 17, 8833-52; Fried & Crothers (1981) Nucleic Acids Res 9, 6505-25). Each reaction contained 0.5-2 ng of DNA, 1.0-5.0 ug of extract protein, 1.0-5.0 ug of poly dI:poly dC, 100 mM KCl, and binding buffer (Berg et al., (1989) Nucleic Acids Res 17, 8833-52). Unlabeled competitor oligonucleotides ranged from 15- to 2000-fold molar excess and were included in the reaction mixture with the probe before adding protein. Gels used for retardation assays were 4%, 5%, or 6% acrylamide and the running buffer was low ionic strength TAE (Berg et al., (1989) Nucleic Acids Res 17, 8833-52).
Definition of the binding site with competition gel shifts. To further localize the binding of ferritin, the 37 bp oligonucleotide was mutated in different places, replacing six nucleotides at a time with all A's, all C's, or all G's, with complementary nucleotide replacements in the opposing strand (FIG. 4A). A competition gel shift assay was done with the partially purified protein from heated K562 nuclear extract, in which each of the unlabeled mutant oligos as well as the native sequence was competed against the 32-P-labeled native sequence for binding.
The sequence AACTCCTAAGCAAAAAACAGAAGAGCCAAGGACAGGT showed a binding signal of 20 fold.
